Source: PubChem
In the library only some 2.4% were active in any assay of this set; here they are far more common.
FEN1 inh-1: inhibitors of human flap endonuclease 1. Potency, µM (highest dose often 114 µM), usual class: inhibitors. P39748. 390,000 tested, 0.35% active. Recombinant FEN1 flap cleavage, fluorescence, 15 min; also: nearly all actives have a fitted effect of over 65% in size
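Reaction started by adding substrate (50 nM final) to 10 nM enzyme after 15 min room-temperature compound preincubation. Reads at 0 and 15 min, with data normalized and fitted to a four-parameter Hill equation.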
WRN helicase inh: inhibitors of human WRN helicase; Q14191; WRN helicase unwinding, fluorescent forked duplex, kinetic; Potency, µM (titrated, usually from 114 µM), most hits filed as inhibitors; 360,000 tested, 0.46% active; AID 651768; also: nearly all actives have a fitted effect of over 55% in size
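Screening of the MLSMR collection measured strand separation of a quenched forked DNA duplex (100 nM) by 20 nM WRN with 2 mM ATP, all final. Compounds were preincubated with enzyme 15 min at room temperature.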
POLB inh: inhibitors of human DNA polymerase beta; P06746; Pol beta primer extension/strand displacement, fluorescence kinetic; Potency, µM (highest dose often 114 µM), actives largely listed as inhibitors; 340,000 tested, 1.3% active
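Values derive from four-parameter Hill fits of normalized kinetic data: reads at 0 and 10 min following addition of 50 nM substrate to 10 nM Pol beta preincubated 15 min with compound.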
Pol kappa inh-1: DNA polymerase kappa (human) inhibition. Q9UBT6. purified Pol kappa, fluorescent DNA synthesis assay, 10 min. Potency, µM (doses to about 107 µM), actives largely listed as inhibitors. 400,000 tested, 0.53% active. AID 588579
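10 nM Pol kappa was preincubated with compounds for 15 min at room temperature. Reaction started with 50 nM (final) substrate. Fluorescence read kinetically at 0 and 10 min.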
POLI inh: DNA polymerase iota (human) inhibition | 390,000 tested, 1% active | Potency, µM (series often up to 115 µM), hits mostly inhibitors | AID 588590 | Q9UNA4 | Pol iota fluorescent replication assay, 10 min
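Pol iota at 10 nM preincubated 15 min with compounds at room temperature; reaction started with fluorescent substrate, 50 nM final. Fluorescence read kinetically at 0 and 10 min; buffer-only wells as negative control.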
Pol eta inh-1: DNA polymerase eta (human) inhibition. Q9Y253. recombinant Pol eta, fluorescent DNA replication assay. Potency, µM (titrated, usually from 114 µM), most hits filed as inhibitors. 390,000 tested, 1.2% active
Target sequence (Q9Y253 whole entry, looked up): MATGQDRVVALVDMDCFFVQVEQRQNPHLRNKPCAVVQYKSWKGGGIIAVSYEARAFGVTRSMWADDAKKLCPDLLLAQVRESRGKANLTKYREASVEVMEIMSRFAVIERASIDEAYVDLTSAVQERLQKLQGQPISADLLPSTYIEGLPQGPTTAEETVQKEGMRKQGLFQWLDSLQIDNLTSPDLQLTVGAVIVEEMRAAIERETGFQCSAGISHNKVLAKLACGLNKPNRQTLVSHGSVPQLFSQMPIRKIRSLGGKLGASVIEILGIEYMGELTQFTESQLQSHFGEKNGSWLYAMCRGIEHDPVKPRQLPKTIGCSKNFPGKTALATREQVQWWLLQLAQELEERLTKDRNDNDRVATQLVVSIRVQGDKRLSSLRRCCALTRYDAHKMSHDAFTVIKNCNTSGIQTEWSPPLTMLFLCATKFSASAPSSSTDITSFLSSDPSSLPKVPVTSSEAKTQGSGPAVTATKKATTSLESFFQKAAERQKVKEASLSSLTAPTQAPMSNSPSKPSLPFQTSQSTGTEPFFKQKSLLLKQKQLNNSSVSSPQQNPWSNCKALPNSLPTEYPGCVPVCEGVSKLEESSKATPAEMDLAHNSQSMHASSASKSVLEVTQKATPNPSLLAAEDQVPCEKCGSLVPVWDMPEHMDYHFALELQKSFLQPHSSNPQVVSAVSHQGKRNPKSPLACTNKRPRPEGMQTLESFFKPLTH
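Pol eta at 10 nM preincubated with compounds 15 min at room temperature; reaction started with fluorescent substrate (50 nM final) and read kinetically at 0 and 10 min.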
Pol kappa inh-2: confirmation of human DNA polymerase kappa inhibitors | shares compounds with Pol eta inh-1 | purified Pol-kappa, fluorescent strand-displacement substrate | Potency, µM, hits mostly inhibitors | 920 tested, 76% active | AID 720501
Pol eta inh-2: Pol eta (human) inhibition, cherry-pick confirmation; shares compounds with Pol eta inh-1; Potency, µM, hits mostly inhibitors; AID 720502; 2,600 tested, 64% active; Pol eta primer extension, TAMRA/BHQ fluorescence, 10 min
FEN1 inh-2: confirmation of human FEN1 inhibitors; FEN1 flap cleavage, TAMRA/BHQ2 fluorogenic DNA substrate; 880 tested, 79% active; Potency, µM, usual class: inhibitors; shares compounds with FEN1 inh-1; AID 720498; also: nearly all actives have a fitted effect of over 60% in size
Each line names hits and unclear results; the compound was inactive in the other large screens (follow-up assays come after a bar, where shown). Calls follow the shape of the dose curve; as a rule, active = well fitted curve in the direction sought with a large enough effect; inconclusive = small, poorly fitted or top-dose-only effect, or another doubt; inactive = no such curve, though single readings can be large; an effect the other way counts as inactive or inconclusive.

Clc1ccc(C(c2ccc(Cl)cc2)n2cc[n+](CC(OCc3ccc(Cl)cc3Cl)c3ccc(Cl)cc3Cl)c2)cc1 (centres undefined)	FEN1 inh-1 79.4µM, WRN helicase inh inconclusive, POLI inh inconclusive, Pol eta inh-1 inconclusive | Pol kappa inh-2 67
COP(N)(=O)SC (centres undefined)	none (no result: FEN1 inh-1, WRN helicase inh, POLB inh, POLI inh, Pol eta inh-1)
NC(CP(=O)(O)O)C(=O)O (centres undefined)	FEN1 inh-1 inconclusive (no result: WRN helicase inh)
COCOC1CCC2C3CCC4=CC(=O)CCC4=C3C=CC12C (centres undefined)	Pol kappa inh-1 inconclusive, POLI inh 28.2µM, Pol eta inh-1 inconclusive (no result: POLB inh) | Pol eta inh-2 inconclusive
COC(=O)C1=C(C)N(Cc2ccco2)C(=O)/C1=C\c1ccc(N(C)C)cc1	Pol kappa inh-1 inconclusive
CCN(CC)c1ccc(/C=C2/C(=O)NC(=O)N(Cc3ccco3)C2=O)cc1	FEN1 inh-1 inconclusive, WRN helicase inh 56µM, Pol kappa inh-1 50µM, POLI inh 22µM, Pol eta inh-1 10µM | Pol eta inh-2 inconclusive
Cc1ccc(-n2c(C)cc(/C=C3/C(=O)NC(=O)N(Cc4ccco4)C3=O)c2C)cc1	POLB inh inconclusive, Pol kappa inh-1 inconclusive, POLI inh 20µM, Pol eta inh-1 50.1µM | Pol eta inh-2 inconclusive
O=C(c1cccc2ccccc12)C1CCCN(C2CCC2)C1 (centres undefined)	Pol kappa inh-1 inconclusive, POLI inh inconclusive, Pol eta inh-1 inconclusive | Pol eta inh-2 inconclusive
CCN(CC)c1ccc(/C=C2\C(=O)NC(=O)N(CC3CCCO3)C2=O)cc1 (centres undefined)	FEN1 inh-1 inconclusive
C=CCN1C(=O)/C(=C/c2cc(C)n(-c3cccnc3)c2C)C(=O)NC1=S	WRN helicase inh inconclusive
CN1C(=O)/C(=C/c2cccn2-c2ccc3ccccc3c2)C(=O)NC1=S	FEN1 inh-1 inconclusive, POLB inh 22µM, Pol kappa inh-1 32µM, POLI inh 8.9µM, Pol eta inh-1 4µM | Pol eta inh-2 inconclusive
Cc1cc(N2CCCC2)ccc1C=C(C#N)C#N	WRN helicase inh inconclusive
CCOC(=O)CC(SP1(=S)OCC2(CCCCC2)CO1)C(=O)OCC (centres undefined)	POLI inh inconclusive, Pol eta inh-1 inconclusive (no result: POLB inh) | Pol eta inh-2 67
C[C@]12CCC3C(CC[C@H]4C[C@@H](O)CC[C@]34C)C1CC[C@@H]2OC(=O)[C@H](N)CCCCN (some centres undefined)	FEN1 inh-1 inconclusive (no result: POLB inh) | FEN1 inh-2 42.6
CC[C@H](C)[C@H](NC(=O)[C@@H](N)Cc1ccc(O)cc1)C(=O)NCC(=O)N[C@@H](CO)C(=O)N[C@@H](CCCN=C(N)N)C(N)=O	none (no result: FEN1 inh-1, WRN helicase inh, POLB inh, POLI inh, Pol eta inh-1)
Cc1cc(/C=C2/C(=O)NC(=O)N(Cc3ccco3)C2=O)c(C)n1-c1ccccc1	WRN helicase inh inconclusive, POLB inh 18µM, Pol kappa inh-1 71µM, POLI inh 2.2µM, Pol eta inh-1 35µM | Pol eta inh-2 76
O=C1NC(=O)N(Cc2ccccc2)C(=O)/C1=C/c1cnc(-c2ccccc2)nc1	WRN helicase inh inconclusive
CCN(CC)c1ccc(/C=C2\C(=O)NC(=S)N(C)C2=O)o1	none
CCN1C[C@@]2(COC)[C@H]3[C@@H](OC)[C@H]4C1[C@@]3([C@H](OC)C[C@@H]2O)[C@H]1C[C@@]2(O)[C@@H](OC(=O)c3ccccc3)[C@@H]1[C@@]4(OC(C)=O)[C@H](O)[C@@H]2OC	none (no result: FEN1 inh-1, WRN helicase inh, POLB inh, POLI inh, Pol eta inh-1)
O=C1NC(=O)N(CCC2=CCCCC2)C(=O)/C1=C\c1cccs1	FEN1 inh-1 inconclusive, WRN helicase inh inconclusive, POLB inh inconclusive, POLI inh 40µM, Pol eta inh-1 20µM | Pol eta inh-2 inconclusive
CC1(O)CCC2C3CCC4=CC(=O)CCC4=C3C=CC21C (centres undefined)	none (no result: POLB inh)
Cc1cc(/C=C2\C(=O)NC(=O)N(c3cccc(F)c3)C2=O)c(C)n1-c1ccc(C(=O)O)c(Cl)c1	POLB inh 25.1µM, Pol kappa inh-1 inconclusive, POLI inh inconclusive, Pol eta inh-1 14.1µM | Pol eta inh-2 33.8
S=C=S	none (no result: FEN1 inh-1, WRN helicase inh, POLB inh, POLI inh, Pol eta inh-1)
C[C@]12[C@H](O)CC3C(CC[C@@H]4C[C@@H](O)CC[C@]34C)[C@@]1(O)CC[C@@H]2C1=CC(=O)OC1 (some centres undefined)	none (no result: FEN1 inh-1, WRN helicase inh, POLB inh, POLI inh, Pol eta inh-1)
O=C1NC(=O)N(Cc2ccccc2)C(=O)/C1=C\C=C\c1ccco1	FEN1 inh-1 inconclusive, WRN helicase inh 50.1µM, POLB inh 20µM, Pol kappa inh-1 35.5µM, POLI inh 15.8µM, Pol eta inh-1 17.8µM | Pol eta inh-2 75.7 | FEN1 inh-2 inconclusive
CCc1ccc(N2C(=O)NC(=O)/C(=C/c3cccn3CCOc3ccc(C(C)CC)cc3)C2=O)cc1 (centres undefined)	POLI inh inconclusive
COc1ccc(N2C(=O)/C(=C/c3ccc(C)o3)C(=O)NC2=S)cc1	FEN1 inh-1 inconclusive, WRN helicase inh inconclusive, POLB inh 35.5µM, POLI inh 25.1µM, Pol eta inh-1 12.6µM | Pol kappa inh-2 16.8 | Pol eta inh-2 30.1
Cc1c(Cl)cccc1N1C(=O)NC(=O)/C(=C\c2cc(C)n(-c3cccc(C(=O)O)c3C)c2C)C1=O	POLB inh inconclusive, Pol kappa inh-1 79.4µM, POLI inh 11.2µM, Pol eta inh-1 35.5µM | Pol eta inh-2 inconclusive
Cc1ccccc1-n1c(C)cc(/C=C2/C(=O)NC(=O)N(Cc3ccco3)C2=O)c1C	Pol kappa inh-1 inconclusive, POLI inh inconclusive, Pol eta inh-1 inconclusive | FEN1 inh-2 inconclusive
CC(C)c1ccc(N2C(=O)NC(=O)/C(=C\C=C\c3ccco3)C2=O)cc1	FEN1 inh-1 inconclusive, WRN helicase inh inconclusive, POLB inh inconclusive, Pol kappa inh-1 40µM, POLI inh 8.9µM, Pol eta inh-1 20µM | Pol eta inh-2 76
N#CC(C#N)=Cc1ccc(C=C(C#N)C#N)cc1	WRN helicase inh inconclusive, POLB inh inconclusive, POLI inh inconclusive, Pol eta inh-1 44.7µM | Pol eta inh-2 inconclusive | FEN1 inh-2 95.3
